Experimental data taken from PubChem BioAssay AID1159580 (chemical genetic matrix, 2015).
Several values for one entry are separate records, joined by “and”; a condition that tells them apart may be missing. Equal values may be shown once. Screen size: about 5,500 compounds; about 2,000 (36%) were called active. Inconclusive results (about 18%) are left out. Rule as the data show it: active = normalized growth mostly below about 0.91 (no sharp cut-off); inconclusive = no clear call, values can overlap the other calls; inactive = mostly above about 0.92. The list shows a part of the results.

Test: chemical genetic growth profiling, strain panel (AID 1159580);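 also: tested at 20 µM; growth read once vehicle control cultures reached saturation at 30 °C; 1 = growth at the plate median or of vehicle wells; lower values mean less growth of the strain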
Conditions: S. cerevisiae deletion strains, growth OD

Measured: normalized growth

CCCCNC(=O)NS(=O)(=O)c1ccc(C)cc1
inactive: locus YAL013W, strain DEP1, stronger effect = lower value 0.995 | locus YAL021C, strain ccr4, stronger effect = lower value 1.02 | locus YAL026C, strain drs2, stronger effect = lower value 1.01 | locus YAL030W, strain snc1, stronger effect = lower value 1.02 | locus YAL040C, strain CLN3, stronger effect = lower value 0.997 | locus YBL061C, strain skt5, stronger effect = lower value 1.01 | locus YBR009C, strain hhf1, stronger effect = lower value 0.973 | locus YBR021W, strain FUR4, stronger effect = lower value 1.01 | locus YBR023C, strain chs3, stronger effect = lower value 1.02 | locus YBR171W, strain sec66, stronger effect = lower value 1.01 | locus YBR229C, strain ROT2, stronger effect = lower value 0.993 | locus YBR231C, strain swc5, stronger effect = lower value 1.01 | locus YBR279W, strain paf1, stronger effect = lower value 0.995 | locus YCL011C, strain gbp2, stronger effect = lower value 1 | locus YCL016C, strain dcc1, stronger effect = lower value 0.993 | locus YCL029C, strain bik1, stronger effect = lower value 0.979 | locus YCL061C, strain MRC1 (second series), stronger effect = lower value 1 | locus YCL061C, strain MRC1, stronger effect = lower value 1.01 | locus YCL069W, strain vba3, stronger effect = lower value 1.02 | locus YCR088W, strain abp1, stronger effect = lower value 1.02 | locus YDL005C, strain med2, stronger effect = lower value 1.01 | locus YDL035C, strain GPR1, stronger effect = lower value 0.989 | locus YDL040C, strain nat1, stronger effect = lower value 1.01 | locus YDL074C, strain BRE1, stronger effect = lower value 1.02 | locus YDL101C, strain DUN1, stronger effect = lower value 1.01 | locus YDL134C, strain PPH21, stronger effect = lower value 1 | locus YDL185W, strain tfp1, stronger effect = lower value 0.953 | locus YDL192W, strain arf1, stronger effect = lower value 0.97 | locus YDR001C, strain nth1, stronger effect = lower value 1.02 | locus YDR069C, strain doa4, stronger effect = lower value 1.02 | locus YDR101C, strain arx1, stronger effect = lower value 0.994 | locus YDR137W, strain rgp1, stronger effect = lower value 0.978 | locus YDR159W, strain sac3, stronger effect = lower value 0.93 | locus YDR162C, strain NBP2, stronger effect = lower value 0.974 | locus YDR195W, strain ref2 1.01 | locus YDR297W, strain sur2, stronger effect = lower value 1.01 | locus YDR318W, strain mcm21, stronger effect = lower value 0.978 | locus YDR334W, strain swr1, stronger effect = lower value 1.01 | locus YDR335W, strain msn5, stronger effect = lower value 1.01 | locus YDR363W, strain ESC2, stronger effect = lower value 1.01 | locus YDR388W, stronger effect = lower value 0.974 | locus YDR392W, strain spt3, stronger effect = lower value 0.927 | locus YDR502C, strain sam2, stronger effect = lower value 0.985 | locus YEL003W, strain gim4, stronger effect = lower value 1.02 | locus YEL037C, strain rad23, stronger effect = lower value 1.01 | locus YEL061C, strain CIN8 (second series), stronger effect = lower value 1.01 | locus YEL061C, strain CIN8, stronger effect = lower value 0.99 | locus YER002W, strain NOP16, stronger effect = lower value 1 | locus YER015W, strain faa2, stronger effect = lower value 1.01 | locus YER016W, strain bim1, stronger effect = lower value 0.988 | locus YER110C, stronger effect = lower value 0.982 | locus YER111C, strain swi4, stronger effect = lower value 1.02 | locus YER155C, strain BEM2 (second series), stronger effect = lower value 1.04 | locus YER155C, strain BEM2, stronger effect = lower value 0.985 | locus YER167W, strain BCK2, stronger effect = lower value 0.994 | locus YFR010W, strain ubp6, stronger effect = lower value 1.02 | locus YGL078C, strain dbp3, stronger effect = lower value 0.989 | locus YGL086W, strain mad1, stronger effect = lower value 1 | locus YGL167C, strain pmr1, stronger effect = lower value 1.01 | locus YGL173C, strain kem1, stronger effect = lower value 1.03 | locus YGL227W, strain vid30, stronger effect = lower value 1.01 | locus YGL240W, strain doc1, stronger effect = lower value 1.01 | locus YGL248W, strain PDE1, stronger effect = lower value 1 | locus YGL253W, strain hxk2, stronger effect = lower value 1 | locus YGR078C, strain PAC10, stronger effect = lower value 1.01 | locus YGR135W, strain pre9, stronger effect = lower value 0.986 | locus YGR252W, strain gcn5, stronger effect = lower value 1.21 | locus YHR013C, strain ard1, stronger effect = lower value 0.992 | locus YHR027C, strain rpn1, stronger effect = lower value 1 | locus YHR030C, strain SLT2, stronger effect = lower value 0.99 and 0.938 | locus YHR079C, strain IRE1 (second series), stronger effect = lower value 0.98 | locus YHR079C, strain IRE1, stronger effect = lower value 0.964 | locus YHR094C, strain hxt1, stronger effect = lower value 0.979 | locus YHR129C, strain ARP1, stronger effect = lower value 0.996 | locus YHR142W, strain chs7, stronger effect = lower value 1.02 | locus YHR200W, strain rpn10, stronger effect = lower value 0.985 | locus YIL066C, strain RNR3, stronger effect = lower value 0.988 | locus YIL073C, strain SPO22, stronger effect = lower value 0.831 | locus YIL125W, strain kgd1, stronger effect = lower value 0.962 | locus YIR030C, strain dcg1, stronger effect = lower value 0.982 | locus YJL092W, strain hpr5, stronger effect = lower value 1.01 | locus YJL095W, strain BCK1 (second series), stronger effect = lower value 1.02 | locus YJL095W, strain BCK1, stronger effect = lower value 1.01 and 0.954 | locus YJL115W, strain asf1, stronger effect = lower value 1 | locus YJL129C, strain trk1, stronger effect = lower value 1.01 | locus YJL134W, strain LCB3, stronger effect = lower value 0.99 | locus YJL154C, strain vps35, stronger effect = lower value 1.01 | locus YJL164C, strain tpk1, stronger effect = lower value 1 | locus YJL166W, strain qcr8, stronger effect = lower value 1.02 | locus YJL168C, strain set2, stronger effect = lower value 0.981 | locus YJL187C, strain SWE1 (second series), stronger effect = lower value 0.982 | locus YJL187C, strain SWE1, stronger effect = lower value 1.02 | locus YJR043C, strain POL32, stronger effect = lower value 1.02 | locus YJR066W, strain TOR1, stronger effect = lower value 0.92
